# Laboratory results published in paper PMC5540273 (PLoS ONE, 2017).
# Like-named read-outs stand apart in the source and are kept apart here.
# Key:
# [1] = tested on: JAK1(JH2domain-pseudokinase); conditions: concentration: 1 μM,replicates: in singlicate; n = 1
# [2] = tested on: JAK2(JH1domain-catalytic); conditions: concentration: 1 μM,replicates: in singlicate; n = 1
# [3] = tested on: JAK3(JH1domain-catalytic); conditions: concentration: 1 μM,replicates: in singlicate; n = 1
# JNK1 = tested on: T1, JNK1; conditions: concentration: 1 μM,replicates: in singlicate; n = 1
# T1 construct: gene MAPK8
# JNK2 = tested on: T2, JNK2; conditions: concentration: 1 μM,replicates: in singlicate; n = 1
# T2 construct: gene MAPK9
# JNK3 = tested on: T3, JNK3; conditions: concentration: 1 μM,replicates: in singlicate; n = 1
# T3 construct: gene MAPK10
# KIT-autoinhibited = conditions: concentration: 1 μM,replicates: in singlicate; n = 1
# KIT = conditions: concentration: 1 μM,replicates: in singlicate; n = 1
# LATS1 = conditions: concentration: 1 μM,replicates: in singlicate; n = 1
# LATS2 = conditions: concentration: 1 μM,replicates: in singlicate; n = 1
# LCK = conditions: concentration: 1 μM,replicates: in singlicate; n = 1
# LIMK1 = conditions: concentration: 1 μM,replicates: in singlicate; n = 1
# LIMK2 = conditions: concentration: 1 μM,replicates: in singlicate; n = 1
# LKB1 = tested on: T4, LKB1; conditions: concentration: 1 μM,replicates: in singlicate; n = 1
# T4 construct: gene STK11
# LOK = tested on: T5, LOK; conditions: concentration: 1 μM,replicates: in singlicate; n = 1
# T5 construct: gene STK10
# LRRK2 = conditions: concentration: 1 μM,replicates: in singlicate; n = 1
# LTK = conditions: n = 1
# LYN = conditions: concentration: 1 μM,replicates: in singlicate; n = 1
# LZK = tested on: T6, LZK; conditions: concentration: 1 μM,replicates: in singlicate; n = 1
# T6 construct: gene MAP3K13
# MAK = conditions: concentration: 1 μM,replicates: in singlicate; n = 1
# [4] = concentration: 1 μM,replicates: in singlicate
# 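Also: KINOMEscan kinase panel screen.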
compound,measurement,setting,value
COc1cc2nccc(Nc3ccc(Oc4ccccc4)cc3)c2cc1OC.Cl [GI261656],%Inh,[1],0%
same,%Inh,[2],100%
same,%Inh,[3],0%
same,%Inh,JNK1,4%
same,%Inh,JNK2,10%
same,%Inh,JNK3,0%
same,%Inh,KIT-autoinhibited,0%
same,%Inh,KIT,79%
same,%Inh,LATS1,0%
same,%Inh,LATS2,9%
same,%Inh,LCK,99.2%
same,%Inh,LIMK1,0%
same,%Inh,LIMK2,14%
same,%Inh,LKB1,13%
same,%Inh,LOK,0%
same,%Inh,LRRK2,0%
same,%Inh,LTK; [4],0%
same,%Inh,LYN,71%
same,%Inh,LZK,5%
same,%Inh,MAK,1%
O=C(NCC1CC1)c1ccc(-c2cc(C(=O)NC3CC3)ccc2F)cc1 [GW810445],%Inh,[1],0%
same,%Inh,[2],12%
same,%Inh,[3],0%
same,%Inh,JNK1,0%
same,%Inh,JNK2,0%
same,%Inh,JNK3,0%
same,%Inh,KIT-autoinhibited,0%
same,%Inh,KIT,0%
same,%Inh,LATS1,0%
same,%Inh,LATS2,0%
same,%Inh,LCK,0%
same,%Inh,LIMK1,0%
same,%Inh,LIMK2,0%
same,%Inh,LKB1,68%
same,%Inh,LOK,5%
same,%Inh,LRRK2,71%
same,%Inh,LTK; [4],28%
same,%Inh,LYN,0%
same,%Inh,LZK,0%
same,%Inh,MAK,0%
CCNCC(Cc1ccccc1)NC(=O)c1cc(Br)c(-c2ccnc3[nH]ccc23)s1.Cl.Cl (stereo not shown) [GSK1383280],%Inh,[1],0%
same,%Inh,[2],82%
same,%Inh,[3],87%
same,%Inh,JNK1,33%
same,%Inh,JNK2,10%
same,%Inh,JNK3,1%
same,%Inh,KIT-autoinhibited,0%
same,%Inh,KIT,50%
same,%Inh,LATS1,43%
same,%Inh,LATS2,82%
same,%Inh,LCK,11%
same,%Inh,LIMK1,21%
same,%Inh,LIMK2,23%
same,%Inh,LKB1,0%
same,%Inh,LOK,0%
same,%Inh,LRRK2,0%
same,%Inh,LTK; [4],0%
same,%Inh,LYN,0%
same,%Inh,LZK,0%
same,%Inh,MAK,44%
CCCC(=O)Nc1n[nH]c2ncccc12 [SB-601436],%Inh,[1],4%
same,%Inh,[2],18%
same,%Inh,[3],0%
same,%Inh,JNK1,20%
same,%Inh,JNK2,6%
same,%Inh,JNK3,1%
same,%Inh,KIT-autoinhibited,0%
same,%Inh,KIT,0%
same,%Inh,LATS1,40%
same,%Inh,LATS2,0%
same,%Inh,LCK,14%
same,%Inh,LIMK1,0%
same,%Inh,LIMK2,0%
same,%Inh,LKB1,0%
same,%Inh,LOK,3%
same,%Inh,LRRK2,0%
same,%Inh,LTK; [4],4%
same,%Inh,LYN,0%
same,%Inh,LZK,0%
same,%Inh,MAK,7%
COc1ccc(Nc2nccc(N3CCC(NC(=O)c4cccc(C#N)c4)C3)n2)cc1 (stereo not shown) [GSK1379730],%Inh,[1],0%
same,%Inh,[2],12%
same,%Inh,[3],0%
same,%Inh,JNK1,15%
same,%Inh,JNK2,16%
same,%Inh,JNK3,10%
same,%Inh,KIT-autoinhibited,0%
same,%Inh,KIT,0%
same,%Inh,LATS1,0%
same,%Inh,LATS2,0%
same,%Inh,LCK,23%
same,%Inh,LIMK1,0%
same,%Inh,LIMK2,0%
same,%Inh,LKB1,2%
same,%Inh,LOK,0%
same,%Inh,LRRK2,31%
same,%Inh,LTK; [4],0%
same,%Inh,LYN,0%
same,%Inh,LZK,0%
same,%Inh,MAK,26%
Cc1ccc(Nc2ccnc(Nc3ccc4c(c3)CS(=O)(=O)C4)n2)cc1O.Cl [GW579362],%Inh,[1],99.1%
same,%Inh,[2],99.1%
same,%Inh,[3],98.2%
same,%Inh,JNK1,98.4%
same,%Inh,JNK2,87%
same,%Inh,JNK3,95.1%
same,%Inh,KIT-autoinhibited,41%
same,%Inh,KIT,99.8%
same,%Inh,LATS1,0%
same,%Inh,LATS2,21%
same,%Inh,LCK,97.3%
same,%Inh,LIMK1,35%
same,%Inh,LIMK2,49%
same,%Inh,LKB1,29%
same,%Inh,LOK,83%
same,%Inh,LRRK2,79%
same,%Inh,LTK; [4],55%
same,%Inh,LYN,84%
same,%Inh,LZK,58%
same,%Inh,MAK,73%
CC(=O)Nc1ccc(-c2cc3ncnc(SCC(=O)O)c3s2)cc1,%Inh,[1],7%
same,%Inh,[2],0%
same,%Inh,[3],17%
same,%Inh,JNK1,7%
same,%Inh,JNK2,0%
same,%Inh,JNK3,0%
same,%Inh,KIT-autoinhibited,26%
same,%Inh,KIT,79%
same,%Inh,LATS1,0%
same,%Inh,LATS2,20%
same,%Inh,LCK,1%
same,%Inh,LIMK1,0%
same,%Inh,LIMK2,0%
same,%Inh,LKB1,0%
same,%Inh,LOK,5%
same,%Inh,LRRK2,0%
same,%Inh,LTK; [4],0%
same,%Inh,LYN,9%
same,%Inh,LZK,0%
same,%Inh,MAK,52%
CN(c1ccc2c(c1)nc(NCc1ccc(F)cc1)n2C)c1ccnc(Nc2ccc(CS(C)(=O)=O)cc2)n1.Cl [GW813244],%Inh,[1],56%
same,%Inh,[2],54%
same,%Inh,[3],100%
same,%Inh,JNK1,42%
same,%Inh,JNK2,39%
same,%Inh,JNK3,0%
same,%Inh,KIT-autoinhibited,69%
same,%Inh,KIT,99.9%
same,%Inh,LATS1,10%
same,%Inh,LATS2,0%
same,%Inh,LCK,67%
same,%Inh,LIMK1,33%
same,%Inh,LIMK2,0%
same,%Inh,LKB1,29%
same,%Inh,LOK,99.5%
same,%Inh,LRRK2,0%
same,%Inh,LTK; [4],48%
same,%Inh,LYN,68%
same,%Inh,LZK,0%
same,%Inh,MAK,2%
O=C(Nc1ccc(Oc2ccc3nc(NC(=O)C4CC4)cn3n2)c(F)c1)c1cccn(-c2ccccc2)c1=O,%Inh,[1],0%
same,%Inh,[2],0%
same,%Inh,[3],0%
same,%Inh,JNK1,0%
same,%Inh,JNK2,0%
same,%Inh,JNK3,0%
same,%Inh,KIT-autoinhibited,0%
same,%Inh,KIT,100%
same,%Inh,LATS1,0%
same,%Inh,LATS2,0%
same,%Inh,LCK,0%
same,%Inh,LIMK1,33%
same,%Inh,LIMK2,29%
same,%Inh,LKB1,0%
same,%Inh,LOK,99.5%
same,%Inh,LRRK2,0%
same,%Inh,LTK; [4],29%
same,%Inh,LYN,36%
same,%Inh,LZK,0%
same,%Inh,MAK,10%
O=C(Nc1cccc(C(F)(F)F)c1)c1cccc(Oc2ccc3nccn3n2)c1,%Inh,[1],10%
same,%Inh,[2],30%
same,%Inh,[3],8%
same,%Inh,JNK1,21%
same,%Inh,JNK2,0%
same,%Inh,JNK3,10%
same,%Inh,KIT-autoinhibited,44%
same,%Inh,KIT,99.9%
same,%Inh,LATS1,0%
same,%Inh,LATS2,0%
same,%Inh,LCK,63%
same,%Inh,LIMK1,0%
same,%Inh,LIMK2,8%
same,%Inh,LKB1,0%
same,%Inh,LOK,24%
same,%Inh,LRRK2,0%
same,%Inh,LTK; [4],45%
same,%Inh,LYN,37%
same,%Inh,LZK,20%
same,%Inh,MAK,0%
FC(F)(F)c1cc(Br)cc(Nc2nccc(-c3cnn4ncccc34)n2)c1 [GW810578],%Inh,[1],80%
same,%Inh,[2],0%
same,%Inh,[3],0%
same,%Inh,JNK1,0%
same,%Inh,JNK2,5%
same,%Inh,JNK3,1%
same,%Inh,KIT-autoinhibited,63%
same,%Inh,KIT,100%
same,%Inh,LATS1,0%
same,%Inh,LATS2,6%
same,%Inh,LCK,4%
same,%Inh,LIMK1,0%
same,%Inh,LIMK2,0%
same,%Inh,LKB1,14%
same,%Inh,LOK,25%
same,%Inh,LRRK2,58%
same,%Inh,LTK; [4],18%
same,%Inh,LYN,8%
same,%Inh,LZK,0%
same,%Inh,MAK,55%
Nc1nccc(-c2ccc3c(N)n[nH]c3c2)n1 [GSK1034945],%Inh,[1],29%
same,%Inh,[2],17%
same,%Inh,[3],14%
same,%Inh,JNK1,20%
same,%Inh,JNK2,10%
same,%Inh,JNK3,0%
same,%Inh,KIT-autoinhibited,0%
same,%Inh,KIT,6%
same,%Inh,LATS1,0%
same,%Inh,LATS2,0%
same,%Inh,LCK,0%
same,%Inh,LIMK1,0%
same,%Inh,LIMK2,12%
same,%Inh,LKB1,4%
same,%Inh,LOK,0%
same,%Inh,LRRK2,0%
same,%Inh,LTK; [4],8%
same,%Inh,LYN,0%
same,%Inh,LZK,0%
same,%Inh,MAK,81%
C[C@@H]1CNc2c(sc3ccc4nc(-c5ccc(O)cc5)ccc4c23)C(=O)N1,%Inh,[1],36%
same,%Inh,[2],53%
same,%Inh,[3],94.6%
same,%Inh,JNK1,18%
same,%Inh,JNK2,0%
same,%Inh,JNK3,6%
same,%Inh,KIT-autoinhibited,0%
same,%Inh,KIT,54%
same,%Inh,LATS1,17%
same,%Inh,LATS2,13%
same,%Inh,LCK,0%
same,%Inh,LIMK1,4%
same,%Inh,LIMK2,0%
same,%Inh,LKB1,0%
same,%Inh,LOK,19%
same,%Inh,LRRK2,93.5%
same,%Inh,LTK; [4],83%
same,%Inh,LYN,4%
same,%Inh,LZK,0%
same,%Inh,MAK,46%
COc1cccc(OC)c1C(=O)Nc1cccc(-c2nn3ccccc3c2-c2ccnc(Nc3cccc(F)c3)n2)c1 [GSK361065],%Inh,[1],4%
same,%Inh,[2],3%
same,%Inh,[3],0%
same,%Inh,JNK1,44%
same,%Inh,JNK2,0%
same,%Inh,JNK3,0%
same,%Inh,KIT-autoinhibited,11%
same,%Inh,KIT,90.9%
same,%Inh,LATS1,6%
same,%Inh,LATS2,10%
same,%Inh,LCK,24%
same,%Inh,LIMK1,31%
same,%Inh,LIMK2,15%
same,%Inh,LKB1,6%
same,%Inh,LOK,90%
same,%Inh,LRRK2,0%
same,%Inh,LTK; 1 µM,13%
same,%Inh,LYN,8%
same,%Inh,LZK,8%
same,%Inh,MAK,14%
